Values joined by “and” are separate entries in the source; they are usually repeats but may differ in a detail not shown here. Identical values can stand only once. Results filed as inconclusive are left out. Entries that show only a call come without a potency. Active and inactive are the calls of the source. Unless noted, the call rests on the fitted dose curve; in most records, active means well fitted curve in the direction sought with a large enough effect in the repeat runs; inconclusive means weak or mixed curves; inactive means no such curve, though single readings can be large; an effect the other way counts as inactive or inconclusive.
Tests used:
[1] = qHTS assay for small molecule agonists of the p53 signaling pathway (AID 651631; calls by dose curve; further: nearly all actives have a fitted effect of over 15% in size; further: potency means the concentration at half of the fitted maximal effect)
How it was run: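 Quantitative high-throughput format: 4,000 p53RE-bla HCT-116 cells/well, 5 h pre-incubation, 16 h compound exposure at 37 °C, 2 h room-temperature substrate step, fluorescence intensity measured.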

[2] = qHTS assay for small molecules that induce genotoxicity in human embryonic kidney cells expressing luciferase-tagged ATAD5 (AID 651632); further: nearly all actives have a fitted effect of over 15% in size
How it was run: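 Increased luciferase signal from ATAD5-tagged reporter cells indicates DNA-damage-driven ATAD5 induction. HEK293T cells are treated for 16 hr at 37C before detection with Amplite.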

[3] = qHTS assay for small molecule agonists of the p53 signaling pathway - cell viability (AID 651633; calls by dose curve;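 further: p53RE-bla HCT reporter cells with a stable beta-lactamase p53 reporter; series mostly up to about 83 µM; nearly all actives have a fitted effect of over 30% in size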)
How it was run: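 p53RE-bla cells were treated with compound for 16 hours at 37 C. Cytotoxicity was then measured as CellTiter-Glo luminescence after 30 min at room temperature.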

[4] = qHTS assay for small molecules that induce genotoxicity in human embryonic kidney cells expressing luciferase-tagged ATAD5 - cell viability (AID 651634; calls by dose curve; further: nearly all actives have a fitted effect of over 25% in size; further: potency means the concentration at half of the fitted maximal effect)
How it was run: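 Cytotoxicity counterscreen in HEK293T cells bearing an ATAD5-luciferase reporter: live-cell protease activity measured by CellTiter-Fluor fluorescence after 15.5 hr compound exposure.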

[5] = qHTS assay for small molecule disruptors of the mitochondrial membrane potential - cell viability (AID 720634; calls by dose curve;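 further: human HepG2 liver cancer cells; series mostly up to about 83 µM; nearly all actives have a fitted effect of over 20% in size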)
How it was run: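 After overnight attachment at 37 C, HepG2 cells received compound or DMSO vehicle for 1 hr. Viability is then taken from ATP-driven luminescence following a 30 min room-temperature CellTiter-Glo step.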

[6] = qHTS assay to test for compound auto fluorescence at 590 nm (red) in HepG2 cells (AID 720674)
How it was run: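 Seeding: 2,000 HepG2 cells/well, MEM/10% FBS, overnight 37 C. Dosing: compound vs DMSO. Incubation: 1 hr, 37 C, 5% CO2. Read: fluorescence 540 ex/590 em, Rose Bengal sodium as red reference.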

[7] = qHTS assay to test for compound auto fluorescence at 535 nm (green) in HepG2 cells (AID 720675)
[8] = qHTS assay to test for compound auto fluorescence at 460 nm (blue) in HEK293 cells (AID 720678)
How it was run: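 After cell attachment (4-5 hr, 37C), compounds were pinned onto HEK293 monolayers in 10% dialyzed FBS medium. The blue channel (405/460 nm) was read following overnight culture. Equivalency was calculated against triamterene.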

[9] = qHTS assay to test for compound auto fluorescence at 590 nm (red) in HEK293 cells (AID 720679)
How it was run: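 Plates of HEK293 cells (10% dialyzed FBS) are treated with 23 nL compound or DMSO vehicle after a 4-5 hr attachment period, incubated overnight at 37C, and read for red fluorescence at 540/590nm.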

[10] = qHTS assay for small molecule disruptors of the mitochondrial membrane potential (AID 720635); further: potency means the concentration at half of the fitted maximal effect
How it was run: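 HepG2 cells exposed to compound 1 hr at 37C, then Mito-MPS dye 30 min. Ratio read of aggregate (540/590 nm) versus monomer (490/535 nm) fluorescence.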

SMILES | Potency [1] | Potency [2] | Potency [3] | Potency [4] | Potency [5] | outcome [6] | outcome [7] | Potency [8] | outcome [9] | Potency [10]
CC(C)(CO)CO | inactive | inactive | inactive | inactive | inactive | inactive | inactive | inactive | inactive | 
CC/C=C(\C(=O)N[C@@H]1C(=O)N2C(C(=O)OCOC(=O)C(C)(C)C)=C(COC(N)=O)CS[C@H]12)c1csc(N)n1 | inactive | inactive | inactive | inactive | inactive |  | inactive | inactive | inactive | inactive
NC(=O)c1ncn([C@@H]2O[C@H](CO)[C@@H](O)[C@H]2O)n1 | 13.3 µM (active) and 64.4 µM (active) | inactive | inactive | inactive | inactive | inactive | inactive | inactive | inactive | inactive
CC1(C)[C@@H](O[C@H]2O[C@H](C(=O)O)[C@@H](O)[C@H](O)[C@H]2O[C@@H]2O[C@H](C(=O)O)[C@@H](O)[C@H](O)[C@H]2O)CC[C@]2(C)[C@H]3C(=O)C=C4[C@@H]5C[C@@](C)(C(=O)O)CC[C@]5(C)CC[C@@]4(C)[C@]3(C)CC[C@@H]12 | inactive | inactive | inactive | inactive | inactive |  | inactive | inactive | inactive | inactive
O=c1c(O)c(-c2ccc(O)c(O)c2)oc2cc(O)cc(O)c12 | 49 µM (active) | inactive | inactive | 54.5 µM (active) | inactive | inactive | inactive | inactive | inactive | 
NC(N)=S | inactive | inactive | inactive | inactive | inactive |  | inactive | inactive | inactive | inactive
Cc1cc(C)cc(O)c1 | inactive | inactive | inactive | inactive | inactive |  | inactive | inactive | inactive | inactive
COc1c2ccoc2cc2oc(=O)ccc12 | inactive | inactive | inactive | inactive | inactive |  | inactive | inactive | inactive | inactive
Cc1cc(C)c(O)c(C)c1 | inactive | inactive | inactive | inactive | inactive |  | inactive | inactive | inactive | inactive
COc1ccc([C@@H]2CC(=O)c3c(O)cc(O[C@@H]4O[C@H](CO[C@@H]5O[C@@H](C)[C@H](O)[C@@H](O)[C@H]5O)[C@@H](O)[C@H](O)[C@H]4O)cc3O2)cc1OC | inactive | inactive | inactive | inactive | inactive |  | inactive | inactive | inactive | inactive
CCCCC(=O)O | inactive | inactive | inactive | inactive | inactive |  | inactive | inactive | inactive | inactive
Oc1ccc(Cc2ccccc2O)cc1 | inactive | inactive | inactive | inactive | inactive | inactive | inactive | inactive | inactive | 11 µM (active) and 27.3 µM (active)
NC(=O)NC(N)=O | inactive | inactive | inactive | inactive | inactive |  | inactive | inactive | inactive | inactive
CCn1cc(C(=O)O)c(=O)c2cc3c(cc21)OCO3 | inactive | inactive | inactive | inactive | inactive |  | inactive | inactive | inactive | inactive
OB(O)O | inactive | inactive | inactive | inactive | inactive | inactive | inactive | inactive | inactive | inactive
CCCCCCC(=O)O | inactive | inactive | inactive | inactive | inactive |  | inactive | inactive | inactive | inactive
Cc1ccccc1Cl | inactive | inactive | inactive | inactive | inactive |  | inactive | inactive | inactive | inactive
CC(C)=CCC/C(C)=C/C=O | inactive | inactive | inactive | inactive | inactive |  | inactive | inactive | inactive | inactive
CCOC(=O)CC(=O)OCC | inactive | inactive | inactive | inactive | inactive | inactive | inactive | inactive | inactive | inactive
O=C1C(N(CO)C(=O)NCO)N(CO)C(=O)N1CO (stereo unspecified) | inactive | inactive | inactive | inactive | inactive |  | inactive | inactive | inactive | inactive
CC(=O)OC(C)(C)C1CC=C(C)CC1 (stereo unspecified) | inactive | inactive | inactive | inactive | inactive |  | inactive | inactive | inactive | inactive
O=C(Cl)c1ccc(C(=O)Cl)cc1 | inactive | inactive | inactive | inactive | inactive | inactive | inactive | inactive | inactive | inactive
CCCCCC(C)=O | inactive | inactive | inactive | inactive | inactive |  | inactive | inactive | inactive | inactive
CC(=O)CC(=O)N(C)C | inactive | inactive | inactive | inactive | inactive |  | inactive | inactive | inactive | inactive
CC(=O)OCc1ccc2c(c1)OCO2 | inactive | inactive | inactive | inactive | inactive | inactive | inactive | inactive | inactive | inactive
O=C(O)C1=NN(c2ccc(S(=O)(=O)O)cc2)C(=O)C1 | inactive | inactive | inactive | inactive | inactive |  | inactive | inactive | inactive | inactive
C[Si](C)(C)N[Si](C)(C)C | inactive | inactive | inactive | inactive | inactive |  | inactive | inactive | inactive | inactive
O=[N+]([O-])c1cc(C(F)(F)F)ccc1Cl | inactive | inactive | inactive | inactive | inactive |  | inactive | inactive | inactive | inactive
CC(=O)C(C)C | inactive | inactive | inactive | inactive | inactive |  | inactive | inactive | inactive | inactive
CCCCCCCCO | inactive | inactive | inactive | inactive | inactive |  | inactive | inactive | inactive | inactive

— PubChem BioAssay (Tox21)
